Where “and” joins values, the source holds several entries; their conditions need not be identical. Equal entries are not always repeated. Compounds without any hit were thinned out: in the full panel of roughly 79,000, 15% have a hit. Calls of active or inactive are those of the source. No stated cut-off is given here; in the data, active means growth inhibition above about 70%; inactive means the rest.

A short description of one assay: NCI Yeast Anticancer Drug Screen. Data for the mlh1 rad18 strain (AID 175). To be noted: S. cerevisiae mlh1 rad18 strain growth inhibition; at 5.0 µM (retest, dose inferred, filed as 0.5); hits give high values. As to the method: Growth inhibition of yeast strains with defined genetic alterations is measured as a screen for potential anti-cancer activity. Selected strains with alterations in DNA damage repair or cell cycle control were exposed to compounds and growth inhibition was measured relative to vehicle treated controls. The strain used in this assay is mlh1 rad18
In the case of `COc1cc(N(CC(C)Br)CC(C)Br)ccc1N=Nc1ccccc1C(=O)O` (configuration not stated), the growth inhibition is 33% (inactive).

As for `Oc1c(Cl)c(Cl)c(O)c(Cl)c1Cl`, the growth inhibition was 47% (inactive).

`CCOc1c(Br)cc(N=Cc2ccc(N(CCCl)CCCl)c(OC)c2)cc1Br`: the growth inhibition is 73% (active).

Regarding `Cc1cccc(C)c1N=C(N)N[N+](=O)[O-]`, the growth inhibition is 33% (inactive). Turning to `CCOC(=O)C1=C(C)/C(=C/c2[n-]c(C)c(C(=O)OCC)c2C)N=C1C.CCOC(=O)C1=C(C)/C(=C/c2[n-]c(C)c(C(=O)OCC)c2C)N=C1C.[Zn+2]`, the growth inhibition was 6% (inactive). Consider `O=P1(N2CCOCC2)OC(c2ccccc2)=CCN1c1ccccc1` (configuration not stated), for which the growth inhibition was -1% (inactive). Regarding `C/C=C(\C)C(=O)OC1CC(C)(C)CC2C3=CCC4C5(C)CCC(=O)C(C)(C)C5CCC4(C)C3(C)CCC12C(=O)O` (configuration not stated) (tested in a mixture with another compound), the growth inhibition was 26% (inactive).

Turning to `COC(C)(C)[CH]([Hg][Cl])n1ccccc1=O` (configuration not stated), the growth inhibition was 98% (active). For `C/C(=N\NC(N)=O)C(CN1CCCCC1)C(c1ccccc1)c1c(O)c2ccccc2oc1=O` (configuration not stated), the growth inhibition is 17% (inactive). As to `Cc1cc[n+](C2=C(Nc3c(C)cccc3C)C(=O)c3ccccc3C2=O)cc1`, the growth inhibition is -1% (inactive).

Still in this assay, the particulars now being: S. cerevisiae mlh1 rad18 strain growth inhibition; at 50.0 µM (retest, dose inferred, filed as 5.0); hits give high values.
As for `COc1cc(N(CC(C)Br)CC(C)Br)ccc1N=Nc1ccccc1C(=O)O` (configuration not stated), the growth inhibition was 94% (active). The same measure, in the same setting: with `Oc1c(Cl)c(Cl)c(O)c(Cl)c1Cl` the figure was 98% (active).

As for `CCOc1c(Br)cc(N=Cc2ccc(N(CCCl)CCCl)c(OC)c2)cc1Br`, the growth inhibition is 95% (active).

`Cc1cccc(C)c1N=C(N)N[N+](=O)[O-]`: the growth inhibition was 99% (active). As for `CCOC(=O)C1=C(C)/C(=C/c2[n-]c(C)c(C(=O)OCC)c2C)N=C1C.CCOC(=O)C1=C(C)/C(=C/c2[n-]c(C)c(C(=O)OCC)c2C)N=C1C.[Zn+2]`, the growth inhibition is 55% (inactive). As to `O=P1(N2CCOCC2)OC(c2ccccc2)=CCN1c1ccccc1` (configuration not stated), the growth inhibition was 3% (inactive).

Regarding `C/C=C(\C)C(=O)OC1CC(C)(C)CC2C3=CCC4C5(C)CCC(=O)C(C)(C)C5CCC4(C)C3(C)CCC12C(=O)O` (configuration not stated) (tested in a mixture with another compound), the growth inhibition was 82% (active). `COC(C)(C)[CH]([Hg][Cl])n1ccccc1=O` (configuration not stated): the growth inhibition was 98% (active). Same read-out and setting: with `C/C(=N\NC(N)=O)C(CN1CCCCC1)C(c1ccccc1)c1c(O)c2ccccc2oc1=O` (configuration not stated) the figure was 17% (inactive). Regarding `Cc1cc[n+](C2=C(Nc3c(C)cccc3C)C(=O)c3ccccc3C2=O)cc1`, the growth inhibition was 51% (inactive).

Staying with this assay, now noted: S. cerevisiae mlh1 rad18 strain growth inhibition; at 50.0 µM; hits give high values.
Turning to `c1ccc2c(c1)ccc1[s+]cccc12`, the growth inhibition is 76% (active). Consider `CC(=O)O[C@H]1CCC2[C@@H]3CCC4c5nonc5CC[C@]4(C)C3CC[C@@]21C` (some centres not stated), for which the growth inhibition is 17.9% (inactive). Turning to `COc1cc(N(CC(C)Br)CC(C)Br)ccc1N=Nc1ccccc1C(=O)O` (configuration not stated), the growth inhibition is 80.2% (active). For the compound `Cc1cc(Cl)ccc1N`, the growth inhibition is 21.4% (inactive).

As for `CC(C)CC(N)C(=O)O` (configuration not stated), the growth inhibition was 6.15% (inactive) and -40.9% (inactive). The same measure, in the same setting: with `Oc1c(Cl)c(Cl)c(O)c(Cl)c1Cl` the figure was 98.8% (active). For the compound `CN1C(=O)C(C)(C2=CCCCC2)C(=O)NC1=S` (configuration not stated), the growth inhibition was 11.9% (inactive).

Take `CCOc1c(Br)cc(N=Cc2ccc(N(CCCl)CCCl)c(OC)c2)cc1Br`: the growth inhibition is 86.8% (active). `Cc1cccc(C)c1N=C(N)N[N+](=O)[O-]`: the growth inhibition was 88% (active). Consider `N.N.N.N.N#N.N#N.[Cl-].[Os+6]`, for which the growth inhibition was -39% (inactive). On the same count and under the same terms, the result for `CC1(C)OP23(NC(=O)OC2(C(F)(F)F)c2ccccc2O3)OC1(C)C` (configuration not stated) reads -27.4% (inactive). Regarding `CCOC(=O)C1=C(C)/C(=C/c2[n-]c(C)c(C(=O)OCC)c2C)N=C1C.CCOC(=O)C1=C(C)/C(=C/c2[n-]c(C)c(C(=O)OCC)c2C)N=C1C.[Zn+2]`, the growth inhibition is 98.2% (active). As for `CCOP(=O)(Oc1ccc([N+](=O)[O-])cc1)c1cccc(Br)c1` (configuration not stated), the growth inhibition was 25% (inactive).

`O=C(O)CN1C(=O)CN=C(c2ccccn2)c2cc(Cl)ccc21`: the growth inhibition was -17% (inactive). On to `O=P1(N2CCOCC2)OC(c2ccccc2)=CCN1c1ccccc1` (configuration not stated), for which the growth inhibition was -3.45% (inactive). Still for that read-out and setting: the result for `CCCC(C)C1C(=O)N(C)C(=O)N(C)C1=O` (configuration not stated) reads 14.9% (inactive); that for `C/C=C(\C)C(=O)OC1CC(C)(C)CC2C3=CCC4C5(C)CCC(=O)C(C)(C)C5CCC4(C)C3(C)CCC12C(=O)O` (configuration not stated) (tested in a mixture with another compound), 84.3% (active).

On to `C[N+](CCCl)(CCCl)Cc1cc([N+](=O)[O-])cc([N+](=O)[O-])c1`, for which the growth inhibition is 5.95% (inactive).

Regarding `Cc1ccc(NC(=O)C(Cl)(Cl)Cl)cc1Cl`, the growth inhibition is 14.8% (inactive).

`COC(C)(C)[CH]([Hg][Cl])n1ccccc1=O` (configuration not stated): the growth inhibition is 99.3% (active). As for `C/C(=N\NC(N)=O)C(CN1CCCCC1)C(c1ccccc1)c1c(O)c2ccccc2oc1=O` (configuration not stated), the growth inhibition was 81.5% (active). Regarding `Cc1cc[n+](C2=C(Nc3c(C)cccc3C)C(=O)c3ccccc3C2=O)cc1`, the growth inhibition is 71.2% (active).

These data come from PubChem BioAssay (NCI).
